Screens as filed in PubChem.
KDM5B inh: inhibitors of human KDM5B histone demethylase | 220,000 compounds, 2.6% hits | AID 1347165 | KDM5B demethylase, FDH-coupled NADH fluorescence (FDH is formaldehyde dehydrogenase) | Potency, µM (doses to about 57.7 µM), most hits filed as inhibitors; active = well fitted inhibition curve with a large enough effect; also: nearly all actives have a fitted effect of over 70% in size
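Coupled FDH/NAD⁺ fluorescence readout. KDM5BΔAP 200 nM final; compound titration, 10 min RT preincubation; substrate mix 12.5 µM H3K4me3, 25 µM 2-OG, 50 µM Fe(II), 100 µM ascorbate, 0.25 mM NAD⁺, 0.25 U/mL FDH; ΔRFU over 30 min.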
Of the large screens only hits and unclear results are named; the others gave an inactive call. The entries come from a sample that favours hits as a whole.

Cc1ccc(NC(=O)c2cc3n(n2)CC(c2ccc4c(c2)OCO4)OC3)cc1Cl (stereo not given)	KDM5B inh 28µM
c1cncc(-c2[nH]ncc2CNCc2cccs2)c1	none
COCc1cccc(C(=O)NCc2cccs2)c1	none
c1ccc(-c2ccnc(NCCOc3cccc4cccnc34)n2)nc1	KDM5B inh 20µM
O=C1c2cnc(-c3cccc(CO)c3)nc2OCCN1c1ccccc1	none
Cc1cccc(C(=O)N2CCC(c3n[nH]c(=O)n3-c3ccccc3)CC2)c1	none
Cc1ccc(C(=O)N2CCCN(c3cc(-c4ccc(F)cc4)[nH]n3)CC2)cc1	none
Cn1ccc2c(C(=O)NCc3cccnc3)nc(-c3cnn(Cc4ccccc4)c3)cc21	none
COc1cccc(C(=O)NC2CCN(c3cnn(CC4CC4)c(=O)c3)CC2)c1OC	none
NC(=O)CNC(=O)c1cc2n(n1)CC(c1ccc(Br)cc1)OC2 (stereo not given)	none
COc1cccc(CNC(=O)c2cc(-c3ccncc3)cn2C)c1	none
CN(C)c1ccc(C(N)=S)cc1	none
COc1ccc(N2CC3CCC(C2)N3Cc2cccc(-c3cccs3)c2)cc1	none
N#Cc1cccc(-c2ncc3c(n2)OCCN(Cc2ccc(F)cc2F)C3=O)c1	none
CC(=O)c1cccc(Nc2nc3ccccc3nc2NS(=O)(=O)c2cccc(C)c2)c1	none
CCC(=O)Nc1sc(C)c(C)c1C#N	none
O=C(c1cccnc1)N1CCc2cc(NS(=O)(=O)c3ccccc3)ccc21	none
O=C(c1cc2ccccc2[nH]1)N1C[C@@H](CO)[C@H](c2ccccn2)C1	none
CC(=O)Nc1ccc(-c2ccc(=O)n3c2[C@@H]2C[C@@H](CN(S(=O)(=O)c4ccccc4)C2)C3)cc1	none
COc1ccc(C2=NN(C(=O)CSc3nc4ccccc4[nH]3)C(c3ccco3)C2)cc1 (stereo not given)	none
CCCn1nc(C(=O)OCC(=O)N2CCCc3ccccc32)c2ccccc2c1=O	none
Cc1cccc(OCC(=O)Nc2cc(-c3nc4ccccc4o3)ccc2C)c1	none
C/C(=N\Oc1cc(N)cc([N+](=O)[O-])c1)c1ccncc1	none
O=C1NC2(CCN(Cc3ccccc3)CC2)COc2ccccc21	none
COCCN1CCOc2nc(-c3ccc(C(=O)N(C)C)cc3)ncc2C1=O	none
N#CC1(NC(=O)CSc2nccn2C2CC2)CCCCC1	none
CCS(=O)(=O)Nc1cccc(C2=NN(C(C)=O)C(c3ccccc3C)C2)c1 (stereo not given)	none
COc1cc(-c2ccnc(-c3nnc(C)n3Cc3ccncc3)c2)ccn1	none
N#Cc1ccc(CN2C[C@@H]3C(=O)N(CCN4CCc5ccccc5C4)C(=O)[C@@H]3C2)cc1	KDM5B inh 25µM
O=C(NCc1cccs1)c1c[nH]c2ncccc12	none
CNc1nc2c(s1)C(c1ccc(Cl)cc1)CC(=O)N2 (stereo not given)	KDM5B inh 32µM
Cc1oc(-c2cccs2)nc1CN1CCCC(c2ccn[nH]2)C1 (stereo not given)	KDM5B inh 28µM
CC(C)CCNC(=O)Cn1ccn2nc3c(c2c1=O)CCCC3	KDM5B inh 20µM
CCN1C(=O)c2ccccc2S(=O)c2ccc(C(=O)NC3CCCc4ccccc43)cc21 (stereo not given)	none
N#Cc1cccc(-c2cn3c(n2)N(C(=O)c2ccco2)CCC3)c1	KDM5B inh 25.1µM
COc1ccccc1-n1cc(-c2ccnc(N3CCCN(C(C)=O)CC3)n2)cn1	KDM5B inh 32µM
CCOCC(=O)N1CCC(Nc2nccnc2OC)CC1	KDM5B inh 28µM
c1cncc(CNCCCN2CCCCC2)c1	none
O=C(CCCc1ccccc1)Nc1ccc(OC2CCNCC2)nc1	KDM5B inh 18µM
Cc1cccn2c(=O)cc(COc3ccccc3NC(=O)Nc3ccccc3F)nc12	none
Cc1c(C(=O)N2CCC(C)CC2)c(S(=O)(=O)NCCc2ccccc2)c(C)n1C	none
COc1cn(CC(=O)Nc2ccc(C)cc2)c(CN2CCN(C(C)=O)CC2)cc1=O	none
O=C(NCCC(=O)N1CCCC1)c1ccc2c(c1)CCC2	none
CS(=O)(=O)CCC(NS(=O)(=O)/C=C/c1ccccc1)C(=O)O (stereo not given)	none
CCc1ccc2nc(Nc3nc(-c4cccc(OC)c4)cc(=O)[nH]3)nc(C)c2c1	none
CCOC(=O)c1ccc(N2C(=O)c3n[nH]c(C)c3C2c2ccc(Cl)cc2Cl)cc1 (stereo not given)	none
CCOC(=O)c1cccc(NC(=O)Nc2cccc(F)c2C)c1	none
CN1CCN(C(=O)c2ccc(-c3ccc(N4CCSCC4)nc3)cc2)CC1	KDM5B inh 28.2µM
O=C(O)CCC(=O)N1Cc2ccccc2CC2(CCCN(CC3CCCC3)C2)C1 (stereo not given)	none
Cc1nc(CN2C(=O)OC3(CCN(CCc4ccccc4)CC3)C2(C)c2ccccc2)cs1 (stereo not given)	none
CCOC(=O)Oc1ccc2c(=O)c(Oc3ccccc3Cl)c(C(F)(F)F)oc2c1	none
COc1cc(F)ccc1-c1nccc2c(=O)cc(N3CCOCC3)oc12	KDM5B inh 35µM
O=C(CSCc1coc(-c2ccc(Cl)cc2)n1)NC1CCCCCC1	none
COc1cc(C=O)c(-c2ccccc2)cc1OC	none
COc1ccc(C(=O)c2c(N)c(C(=O)Nc3ccccc3OC)c3ccccn23)cc1	none
Cc1cc(C)cc(C(=O)NCCSc2c[nH]c3ccccc23)c1	none
